Source: ChEMBL document CHEMBL5724796, “Tm Shift (DSF) assay results for EUbOPEN Chemogenomics Library” (2024)
Residues, ends and D or L forms follow the SMILES beside them. *: point of attachment. Cbz = O=C(OCc1ccccc1)*; Boc = CC(C)(C)OC(=O)*; CH2F = FC*

Each compound was assayed against T1, Transcription intermediary factor 1-alpha (Homo sapiens) (UniProt O15164). Conditions: Compound concentration 20.0 uM.
T1 sequence (whole entry): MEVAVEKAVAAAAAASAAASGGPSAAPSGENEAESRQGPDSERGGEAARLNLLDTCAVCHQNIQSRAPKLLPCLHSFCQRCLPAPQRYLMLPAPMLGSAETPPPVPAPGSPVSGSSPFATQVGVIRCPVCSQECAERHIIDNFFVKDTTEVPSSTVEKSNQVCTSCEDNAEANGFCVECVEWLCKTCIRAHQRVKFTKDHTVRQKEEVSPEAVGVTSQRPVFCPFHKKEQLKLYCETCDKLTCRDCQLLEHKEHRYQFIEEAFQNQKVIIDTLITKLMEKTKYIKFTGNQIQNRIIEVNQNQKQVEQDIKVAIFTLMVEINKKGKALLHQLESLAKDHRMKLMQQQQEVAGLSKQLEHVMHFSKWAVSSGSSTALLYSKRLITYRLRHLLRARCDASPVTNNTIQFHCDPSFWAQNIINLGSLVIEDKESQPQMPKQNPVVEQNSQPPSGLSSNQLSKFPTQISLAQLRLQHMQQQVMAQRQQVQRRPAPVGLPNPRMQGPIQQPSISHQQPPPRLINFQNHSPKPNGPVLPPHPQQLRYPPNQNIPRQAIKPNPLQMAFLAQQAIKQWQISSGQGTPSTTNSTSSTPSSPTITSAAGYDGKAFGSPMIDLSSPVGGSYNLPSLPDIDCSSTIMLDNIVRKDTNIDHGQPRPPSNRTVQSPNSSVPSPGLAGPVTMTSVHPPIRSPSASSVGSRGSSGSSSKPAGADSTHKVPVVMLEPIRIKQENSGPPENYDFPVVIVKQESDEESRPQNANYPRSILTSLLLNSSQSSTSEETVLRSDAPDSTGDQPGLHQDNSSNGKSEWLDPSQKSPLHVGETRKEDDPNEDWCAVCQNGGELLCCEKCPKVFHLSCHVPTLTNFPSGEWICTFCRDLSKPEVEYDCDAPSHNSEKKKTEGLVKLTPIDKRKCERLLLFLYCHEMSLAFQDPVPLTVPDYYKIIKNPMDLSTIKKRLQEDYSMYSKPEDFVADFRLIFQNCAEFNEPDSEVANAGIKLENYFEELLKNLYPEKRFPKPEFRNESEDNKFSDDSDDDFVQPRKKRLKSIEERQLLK

SMILES	ΔTm
CCn1c(=S)[nH]c2cc3c(NCc4ccccc4N4CCC(CO)CC4)ncnc3cc21	-0.23 °C
COc1cc2c(cc1OC)[C@H]1C[C@@H](O)[C@H](CC(C)C)CN1CC2	0.12 °C
C=CCn1c(N[C@@H]2C[C@H](c3ccc(OCc4ccccc4)cc3)CN(C)C2)nc2cc[nH]c2c1=O	0.04 °C
CC(C)[C@H](NC(=O)[C@H](CCC(=O)O)NC(=O)[C@H](C)NC(=O)OC(C)(C)C)C(=O)N[C@H](C=O)CC(=O)O (Boc-AEVD-aldehyde)	-0.84 °C
Cc1cnc(-c2ccccc2C(C)C)nc1NCc1ccc(-n2ccnn2)cc1	-0.58 °C
O=C(c1ccc2c(ccn2-c2ccc(F)cc2)c1)N1CC(N2CCN(C(=O)c3nccs3)CC2)C1	-0.34 °C
Cc1c(Nc2ccc(S(=O)(=O)N3CCN(C)CC3)cc2F)nc2ccc(-c3cnn(C4CC4)c3)cn2c1=O	-1.92 °C
CC(=O)Nc1ccc(C(=O)Nc2ccc(F)cc2N)cc1	-0.15 °C
CCCCCCCCCCCCCCCCNNC(=O)c1cccs1	-0.93 °C
CCNC(=O)NCCSC[C@H]1O[C@@H](n2cnc3c(N)ncnc32)[C@H](O)[C@@H]1O	-1.13 °C
CNc1cc(-c2cccc(Cl)c2Cl)nc(N)n1	0.28 °C
CCNC(=O)/C=C/c1cccc(Br)c1	-0.12 °C
O=C(c1cc(Cc2n[nH]c(=O)c3ccccc23)ccc1F)N1CCN(C(=O)C2CC2)CC1	-1.81 °C
CCCOC(=O)N1CCN(C(=O)c2ccc3c(Cl)cc(-c4ccc(C5(N)CC5)cc4)nc3c2)C[C@H]1C	-3.45 °C
CC(C)C[C@@H](C=O)NC(=O)[C@@H](NS(=O)(=O)c1ccc(F)cc1)C(C)C	-1.15 °C
CC(C)NCC(O)COC(Cn1c2ccccc2c2ccccc21)Cn1c2ccccc2c2ccccc21 (centres undefined)	-3.49 °C
COc1ccc(-c2c(-c3ccc(C#N)c(F)c3)nc(N3CCC(N)CC3)n(C)c2=O)cc1F	-0.36 °C
Cc1noc2c1-c1ccccc1C(c1ccc(Cl)cc1)=N[C@H]2CC(N)=O	-0.29 °C
Cc1ncc(Cl)cc1NCc1ccc(C(=O)N[C@@H](CC2CCCC2)C(=O)NC2CC2)s1	2.21 °C
O=C(NO)c1cccc(C(=O)NCCc2ccccc2)c1	-1.33 °C

SMILES	ΔTm
N#Cc1c(N)[nH]c2cc(/C=C/c3cccc(F)c3)ccc12	1.03 °C
O=C(O)CCNc1cc(N2CCc3ccccc3CC2)nc(-c2ccccn2)n1	0.15 °C
CN1CCN(c2cc(C(=O)Nc3ncc(SCc4cccc(C(F)(F)F)c4)s3)ccn2)CC1	-2.66 °C
CC1=NN(c2ccc(C(=O)O)cc2)C(=O)/C1=C/c1ccc(-c2cc(C)c(C)cc2[N+](=O)[O-])o1	-1.19 °C
CC(C)(C)NS(=O)(=O)c1cccc2c(NC(=O)[C@H](Cc3ccccc3)NC(=O)C3CCCCC3)cccc12	2.01 °C
CC(=O)N1CCC(c2ccc(C(=O)NC(=N)N)cc2C(F)(F)F)CC1	1.39 °C
O=C(NO)c1cnc(NC2(c3ccccc3)CC2)nc1	-1.75 °C
CC(C)c1cnc(CSc2cnc(NC(=O)C3CCNCC3)s2)o1	-0.84 °C
O=C(O)CCNC(=S)NCCCC[C@H](NS(=O)(=O)c1cccc(F)c1)C(=O)N[C@@H](Cc1c[nH]c2ccccc12)C(=O)NC1CCC1	-1.96 °C
CNCC[C@@H](Oc1ccccc1C)c1ccccc1	0.48 °C
CCN(C(=O)c1cc(F)ccc1Oc1cncnc1N1CC2(CCN(C[C@H]3CC[C@H](NS(=O)(=O)CC)CC3)CC2)C1)C(C)C	0.24 °C
Cc1ccc2c(c1)nc(/C=C/c1cccc3cccnc13)n2-c1cccc(OCCCN2CCN(C)CC2)c1	1.41 °C
CN1Cc2c(Cl)cc(Cl)cc2[C@H](c2cccc(S(=O)(=O)NCCOCCOCCNC(=O)NCCCCNC(=O)NCCOCCOCCNS(=O)(=O)c3cccc([C@@H]4CN(C)Cc5c(Cl)cc(Cl)cc54)c3)c2)C1	-0.19 °C
C[C@H](NC(=O)[C@H](Cc1ccccc1)NC(=O)OCc1ccccc1)C(=O)CF	-1.01 °C
Cc1cc(C)nc(SCC(=O)Nc2ncc(Cc3cccc(OCc4cn(Cc5ccccc5)nn4)c3)s2)n1	3.08 °C
COC(=O)CC(NC(=O)C(C)NC(=O)C(NC(=O)C(CC(=O)OC)NC(=O)C(NC(=O)OCc1ccccc1)C(C)C)C(C)C)C(=O)CF (centres undefined) (Cbz-VD(OMe)VAD(OMe)-CH2F; configuration not given here)	-0.97 °C
CC1C(C#N)=C(N)OC2=C1C(=O)CC(c1cccc3ccccc13)C2 (centres undefined)	-1.61 °C
Cc1ccc(C(=O)Nc2ccc(S(=O)(=O)O)c3cc(S(=O)(=O)O)cc(S(=O)(=O)O)c23)cc1NC(=O)c1cccc(NC(=O)Nc2cccc(C(=O)Nc3cc(C(=O)Nc4ccc(S(=O)(=O)O)c5cc(S(=O)(=O)O)cc(S(=O)(=O)O)c45)ccc3C)c2)c1	-1.19 °C
CN1C[C@@H]2[C@H](C1)[C@H]2CN(Cc1ccc(F)c(Cl)c1)C(=O)c1cn(C)cn1	-1.48 °C
